From PubChem BioAssay
This is a sample that favours compounds with a hit; in the whole collection about 19% have one here.
DT40 TDP1 no CPT – qHTS for Inhibitors of human tyrosyl-DNA phosphodiesterase 1 (TDP1): qHTS in cells in absence of CPT | Potency, µM (titrated, usually from 46.2 µM), inactives show at the top dose activity change, negative = growth inhibition, usual class: inhibitors | AID 686978, 2013 | 420,000 tested, 15% active | DT40 Tdp1-/- hTDP1 cells, no CPT, ATP luminescence, 48 h; also: nearly all actives have a fitted effect of over 55% in size
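Chicken DT40 Tdp1-/- cells complemented with human TDP1, screened without camptothecin (DMSO vehicle only), 400 cells/well. Compounds pin-transferred, cells incubated at 37 °C for at least 48 hr. Growth read as ATP-dependent luminescence (CellTiter-Glo, 30 min at RT).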
Gal4-VP16 FLuc – Gal4-VP16 reporter inhibition counter-screen | Potency, µM (titrated, usually from 53.6 µM), inactives show at the highest dose activity, negative = inhibition, hits mostly inhibitors | Drosophila S2 Gal4-VP16 UAS-luciferase, luminescence, 20 h | 310,000 tested, 3.5% active;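 also: Gal4-VP16 expression switched on by copper sulfate through the metallothionein promoter; nearly all actives have a fitted effect of over 50% in size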
DT40 TDP1 CPT – DT40-hTDP1 cell growth loss with CPT | AID 686979 | 420,000 tested, 12% active | Potency, µM (series often up to 46.2 µM), without a hit: at the highest dose activity change, negative = growth inhibition, hits mostly inhibitors | chicken DT40 Tdp1-/-;hTDP1 cells + 20 nM CPT, ATP luminescence, 48 h; also: nearly all actives have a fitted effect of over 55% in size
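Chicken DT40 Tdp1-/- cells complemented with human TDP1, 400 cells/well, exposed to compounds plus 20 nM camptothecin for at least 48 h at 37 C; viability read as ATP content by CellTiter-Glo luminescence.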
RORgamma inh – ROR gamma (mouse) transcription inhibition; AID 2551; 310,000 tested, 5.4% active; Drosophila S2 Gal4-RORgamma UAS-luciferase reporter, 20 h; Potency, µM (titrated, usually from 53.6 µM), without a hit: at the highest dose activity change, negative = inhibition, hits mostly inhibitors; P51450; also: nearly all actives have a fitted effect of over 60% in size
Target sequence (P51450 whole entry, looked up, the tested form may be a part): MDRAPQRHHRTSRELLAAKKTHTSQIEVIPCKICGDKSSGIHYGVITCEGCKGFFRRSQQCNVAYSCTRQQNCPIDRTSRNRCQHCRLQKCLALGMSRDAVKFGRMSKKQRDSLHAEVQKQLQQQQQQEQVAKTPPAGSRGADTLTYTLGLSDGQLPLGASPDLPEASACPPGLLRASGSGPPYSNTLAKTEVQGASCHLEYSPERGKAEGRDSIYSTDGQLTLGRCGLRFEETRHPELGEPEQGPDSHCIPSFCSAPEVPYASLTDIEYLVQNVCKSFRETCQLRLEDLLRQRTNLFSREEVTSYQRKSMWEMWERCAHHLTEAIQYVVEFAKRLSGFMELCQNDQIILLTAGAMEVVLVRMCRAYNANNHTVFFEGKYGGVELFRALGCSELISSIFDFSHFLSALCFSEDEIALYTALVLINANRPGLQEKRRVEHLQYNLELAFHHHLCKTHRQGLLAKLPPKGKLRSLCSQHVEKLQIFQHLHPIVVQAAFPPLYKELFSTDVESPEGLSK
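Schneider cells (Drosophila), stable Gal4 DBD–ROR gamma + UAS-luc; 1 hr cmpd preincubation; Cu2+ induction 700 uM final; 20 hr ambient; luminescence.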
TDP1 inh – blocks human tyrosyl-DNA phosphodiesterase 1; Q9NUW8; recombinant TDP1, AlphaScreen DNA substrate cleavage; Potency, µM (top dose mostly 130 µM), without a hit: top-dose activity change, negative = inhibition, most hits filed as inhibitors; 350,000 tested, 0.28% active; AID 485290; also: nearly all actives have a fitted effect of over 40% in size
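Here, a 5' biotin and 3' phosphotyrosine-FITC DNA oligonucleotide reports Tdp1 activity: intact substrate bridges AlphaScreen beads, while cleavage leaves a 3' phosphate and drops signal. All incubations at room temperature.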
* hit, by the source's call; ? = inconclusive; . = no result given; [ ] = another dose, or the depositor's remark. Calls follow the shape of the dose curve; as a rule, active = well fitted curve in the direction sought with a large enough effect; inconclusive = small, poorly fitted or top-dose-only effect, or another doubt; inactive = no such curve, though single readings can be large; an effect the other way counts as inactive or inconclusive. % is scaled to controls: 0 for no effect and ±100 for the full control effect; potency is read from the fitted curve at half-maximal effect.

SMILES	DT40 TDP1 no CPT	Gal4-VP16 FLuc	DT40 TDP1 CPT	RORgamma inh	TDP1 inh
CCOc1ccc(CCNC(=O)C2CCN(C(=O)c3cc4sccc4n3CC)CC2)cc1OCC	18.4µM*	.	16.4µM*	.	3.9%
Cc1ccc(Cl)cc1NC(=S)NN	?	?	?	8.91µM*	6.8%
Cc1cc(C)cc(NC(=O)c2nnn(Cc3cc(C)ccc3C)c2N)c1	?	-9.4%	20.6µM*	?	3.3%
CCOC(=O)N1CCC(=NNC(=O)c2ccccc2F)CC1	7.0%	24.1%	-3.1%	-0.6%	4.2%
COc1ccc(Oc2coc3cc(OC(=O)N4CCOCC4)ccc3c2=O)cc1	?	-13.5%	16.4µM*	21.0%	3.3%
O=c1[nH]c(=O)c2cn[nH]c2[nH]1	-9.9%	.	-10.7%	.	.
CCN(c1ccccc1)S(=O)(=O)c1ccc(C(=O)N2CCOCC2)cc1	-0.9%	.	-12.5%	.	-0.1%
O=S(=O)(NN=Cc1ccc(O)cc1O)c1cc(Cl)c(Cl)cc1Cl	5.1%	.	-3.3%	.	.
COc1ccc(-n2nc(C(=O)NCC3CCCO3)c3ccccc3c2=O)cc1 (centres undefined)	7.2%	-24.0%	-20.4%	-4.5%	2.1%
COC(=O)c1cc(NC(=O)c2cc(-c3ccccc3Cl)oc2C(F)(F)F)ccc1N1CCOCC1	20.6µM*	-4.8%	?	17.6%	3.9%
Cc1ccc(OCC(=O)Nc2ccc3nc(SCC(=O)N4CCc5ccccc54)sc3c2)cc1	3.8%	.	2.7%	.	1.6%
COc1ccc(S(=O)(=O)N2CCCc3ccccc32)cc1OC	-16.0%	-0.1%	?	2.5%	-1.9%
COc1ccc2cc3c(N)nn(C(=O)c4ccc(F)cc4Cl)c3nc2c1	8.2µM*	.	9.2µM*	.	8.1%
O=[N+]([O-])c1ccc(Cl)c(-c2ccc(/C=N/c3c(-c4ccco4)nc4ccccn34)o2)c1	?	11.1%	-27.9%	-21.9%	2.0%
C/C(=N\NC(=O)c1ccccc1NC(=O)c1ccc(Cl)cc1)c1ccncc1	1.16µM*	0.891µM*	0.92µM*	0.562µM*	2.5%
O=C(CCN1C(=O)c2cccc3cccc(c23)C1=O)NCC1CCCO1 (centres undefined)	-3.0%	-0.5%	0.9%	2.9%	5.0%
CCC1Oc2ccccc2N(CC(=O)NCc2cc(OC)ccc2OC)C1=O (centres undefined)	13µM*	.	?	.	10.4%
CC(=O)Nc1cc(-c2cccc(C(=O)NCCO)c2)cn2c(-c3cccc(C(F)(F)F)c3)cnc12	23.1µM*	.	18.4µM*	.	.
C[C@@H]1CN([C@H](C)CO)C(=O)c2cc(Br)cnc2O[C@H]1CN(C)Cc1cccnc1	-13.1%	.	-12.0%	.	.
O=C(Nc1nnc(-c2ccc3c(c2)OCCO3)o1)C1CCCCC1	?	?	-28.3%	17.1%	4.6%
COc1ccc(OC)c(C2C(C(=O)c3cccs3)=C(O)C(=O)N2CCN2CCOCC2)c1 (centres undefined)	-1.9%	2.1%	-26.5%	-6.6%	.
COc1ccccc1NC(=O)Nc1nc(CC(=O)NC2CCCC2)cs1	16.4µM*	.	?	.	-3.2%
Cc1cc(C)cc(NC(=O)N2CCCC2C(=O)Nc2ccc(-n3cnnn3)c(C)c2)c1 (centres undefined)	-8.3%	-15.2%	-7.9%	-44.3%	3.9%
COc1ccc(N2CCN(C(=O)c3ccc(CNS(=O)(=O)c4cccc(OC)c4)cc3)CC2)cc1	23.1µM*	-0.2%	9.2µM*	?	7.4%
COCCn1c(SCC(=O)Nc2ccc(S(=O)(=O)N3CCOCC3)cc2)nc2ccccc21	-12.3%	4.7%	-6.8%	19.5%	0.0%
SMILES	DT40 TDP1 no CPT	Gal4-VP16 FLuc	DT40 TDP1 CPT	RORgamma inh	TDP1 inh
COc1ccccc1CNC(=O)C1CC2Cn3c(nc4cc(Cl)c(Cl)cc43)C2N1C (centres undefined)	23.1µM*	.	?	.	.
CCCCCC(=O)N1C[C@@H](n2cc(C3CC3)nn2)[C@H](O)C[C@@H]1c1ccc(C)cc1	13µM*	.	?	.	.
O=C(O)c1cn(C2CC2)c2cc(N3CCN(S(=O)(=O)c4ccc5c(c4)OCCO5)CC3)c(F)cc2c1=O	14.6µM*	0.0%	14.6µM*	-6.9%	-8.2%
CC(OC(=O)c1ccccc1O)C(=O)Nc1cccc(Cl)c1 (centres undefined)	13µM*	-18.0%	-2.4%	-26.4%	0.0%
O=C(NCC1COc2ccccc2O1)C1CCCN(S(=O)(=O)c2cccc3nsnc23)C1 (centres undefined)	?	-4.8%	?	?	8.3%
O=C(Oc1ccccc1C(=O)Oc1ccccc1)c1cccnc1	?	-10.4%	?	-12.0%	-5.0%
CCCCNc1nc(Nc2ccc(C)c(Cl)c2)c2cnn(C)c2n1	?	?	23.1µM*	29.8%	.
Cc1nn(CCCC(=O)NCCc2ccccc2)c(C)c1[N+](=O)[O-]	?	-13.0%	6.0%	?	-3.8%
CCOc1cc(CNC(=O)c2ccc(C)c(NC(=O)c3nsc4ccccc34)c2)ccc1OC	7.31µM*	.	7.31µM*	.	2.7%
O=C(N/N=C/c1cc(Br)c(Br)o1)c1cccnc1	18.4µM*	?	16.4µM*	?	-5.4%
CCn1cc(S(=O)(=O)c2ccc(Cl)cc2)c(=O)c2cc(OC)ccc21	2.9%	3.4%	-10.6%	10.5%	1.6%
CC(C(=O)Nc1ccc(S(=O)(=O)N2CCCC2)cc1)N1CCN(c2ccccc2O)CC1 (centres undefined)	23.1µM*	.	?	.	-3.1%
COc1ccc2c(c1)CCc1cnoc1-2	-21.9%	.	-17.6%	.	.
S=C(Nc1ccccc1)N1CCOCCOCCN(C(=S)Nc2ccccc2)CCOCCOCC1	?	-23.8%	?	17.8µM*	-5.9%
O=C(Nc1cc([N+](=O)[O-])ccc1N1CCOCC1)c1cccs1	4.8%	20.8%	-3.7%	?	0.2%
CC(C)(C)c1ccc(C(=O)N2CCC2(C)C(=O)NCc2cccs2)cc1 (centres undefined)	0.651µM*	.	6.51µM*	.	.
